The list is not random: actives were taken first. Their share in the collection is about 19%.
RORgamma inh = inhibitors of mouse ROR gamma transcriptional activity; P51450; Drosophila S2 Gal4-RORgamma UAS-luciferase reporter, 20 h; Potency, µM (series often up to 53.6 µM), inactives show at the top dose activity change, negative = inhibition, actives largely listed as inhibitors; hit rate 5.4% among 310,000; note: nearly all actives have a fitted effect of over 60% in size
Target sequence (P51450 whole entry, looked up, the tested form may be a part): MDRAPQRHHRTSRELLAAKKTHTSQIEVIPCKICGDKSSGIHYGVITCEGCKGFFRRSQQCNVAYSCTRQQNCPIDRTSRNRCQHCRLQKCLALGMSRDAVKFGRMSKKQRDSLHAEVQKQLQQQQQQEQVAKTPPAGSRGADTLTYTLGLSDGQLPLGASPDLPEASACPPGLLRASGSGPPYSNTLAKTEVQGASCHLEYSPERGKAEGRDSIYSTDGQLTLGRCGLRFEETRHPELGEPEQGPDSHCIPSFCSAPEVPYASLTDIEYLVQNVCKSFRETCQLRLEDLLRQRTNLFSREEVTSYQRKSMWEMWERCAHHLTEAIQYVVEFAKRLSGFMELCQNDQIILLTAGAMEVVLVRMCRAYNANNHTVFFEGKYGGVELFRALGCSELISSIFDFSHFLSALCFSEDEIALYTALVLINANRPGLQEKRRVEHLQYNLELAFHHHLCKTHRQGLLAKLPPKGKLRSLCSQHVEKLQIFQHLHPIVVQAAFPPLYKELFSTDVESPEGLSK
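ROR gamma transcriptional activity was tracked as Gal4-UAS luciferase output in stably transfected Drosophila Schneider cells, with compound added 1 hr before 700 uM copper sulfate induction and a 20 hr ambient-temperature incubation.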
Gal4-VP16 FLuc = counter-screen for ROR gamma inhibitors: Gal4-VP16 reporter. Potency, µM (highest dose often 53.6 µM), for inactives: at the top dose activity, negative = inhibition, hits mostly inhibitors. AID 2546. Drosophila S2 Gal4-VP16 UAS-luciferase, luminescence, 20 h. hit rate 3.5% among 310,000;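 note: Gal4-VP16 expression switched on by copper sulfate through the metallothionein promoter; nearly all actives have a fitted effect of over 50% in size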
TDP1 inh = blocks human tyrosyl-DNA phosphodiesterase 1; recombinant TDP1, AlphaScreen DNA substrate cleavage; Potency, µM (highest dose often 130 µM), for inactives: at the highest dose activity change, negative = inhibition, hits mostly inhibitors; hit rate 0.28% among 350,000; AID 485290; note: nearly all actives have a fitted effect of over 40% in size
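AlphaScreen read-out: signal falls as enzyme removes the 3' tyrosine-FITC from a 5'-biotinylated DNA oligo (15 nM, 5 min, RT). Enzyme was E. coli-made recombinant Tdp1 at 1 nM, exposed to compound for 15 min beforehand; beads 10 ug/ml, 10 min.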
DT40 TDP1 CPT = DT40-hTDP1 cell growth loss with CPT. chicken DT40 Tdp1-/-;hTDP1 cells + 20 nM CPT, ATP luminescence, 48 h. Potency, µM (doses to about 46.2 µM), for inactives: at the highest dose activity change, negative = growth inhibition, most hits filed as inhibitors. hit rate 12% among 420,000; note: nearly all actives have a fitted effect of over 55% in size
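Cell growth measured by CellTiter-Glo luminescence after a minimum 48 h, 37 C compound exposure with 20 nM CPT in Tdp1-knockout DT40 cells stably expressing hTDP1, seeded 400/well; qHTS titration format.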
DT40 TDP1 no CPT = qHTS for Inhibitors of human tyrosyl-DNA phosphodiesterase 1 (TDP1): qHTS in cells in absence of CPT | hit rate 15% among 420,000 | DT40 Tdp1-/- hTDP1 cells, no CPT, ATP luminescence, 48 h | Potency, µM (top dose mostly 46.2 µM), for the others: at the top dose activity change, negative = growth inhibition, most hits filed as inhibitors; note: nearly all actives have a fitted effect of over 55% in size
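A cellular qHTS used chicken DT40 cells lacking endogenous Tdp1 but carrying stably transfected human TDP1. Compounds were applied without camptothecin, and cell growth kinetics were judged by ATP-dependent luminescence after ≥48 hr.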
* hit, by the source's call; u = inconclusive; x = not tested or not shown; ! = not confirmed by another sample; [ ] = another dose, or the depositor's remark. Calls come from the whole dose curve; as a rule, active = well fitted curve in the direction sought with a large enough effect; inconclusive = small, poorly fitted or top-dose-only effect, or another doubt; inactive = no such curve, though single readings can be large; an effect the other way counts as inactive or inconclusive. % is set by controls: 0 for no effect and ±100 for the full control effect; potency is the fitted concentration of half-maximal effect.

SMILES	RORgamma inh	Gal4-VP16 FLuc	TDP1 inh	DT40 TDP1 CPT	DT40 TDP1 no CPT
S=C1NCN(Cc2ccco2)CN1	-12%	-9%	3%	4%	3%
CCOc1ccc(-n2nc3ccc(NC(=O)c4cccc(F)c4)cc3n2)cc1	x	x	7%	x	x
Cc1onc(-c2ccccc2Cl)c1C(=O)Nc1nnc(-c2ccc(F)cc2)s1	u	-12%	-3%	-4%	-27%
CC(=O)c1ccc(Nc2cc(C)nc3c(C)cc(C)cc23)cc1	u	u	-10%	4.6µM*	4.6µM*
O=C(NC1CC1)C1CCN(C2CCN(C(=O)Cc3ccc4c(c3)OCO4)CC2)CC1	10µM*	-16%	-3%	-19%	-8%
Cc1cccc(NC(=O)COc2nsnc2N2CCOCC2)c1	u	0%	7%	-8%	-11%
CCOc1ccc2nc(-c3ccccc3)[nH]c2c1	u	u	5%	9.2µM*	21µM*
Cc1cccc(C2(c3cccc(C)c3)CC2C(=O)Nc2ccc([N+](=O)[O-])cc2O)c1 (centres undefined)	-104%	11µM*	7%	8.2µM*	5.2µM*
COCCCNC(=O)[C@H](Cc1ccccc1)NC(=O)CC[C@H]1O[C@@H](n2ccc(=O)[nH]c2=O)[C@H](O)[C@@H]1O	x	x	x	-9%	-11%
O=C(C1=NOC2(C1)C(=O)N(Cc1ccccc1)c1ccccc12)N1CCOCC1 (centres undefined)	x	x	x	-17%	u
C(=C\c1ccccc1)/CN1CCN(c2ncnc3c2oc2ccccc23)CC1	u	18µM*	6%	18µM*	18µM*
COc1ccc(NC(=O)C2CCN(S(=O)(=O)c3ccc4c(c3)NC(=O)C(C)S4)CC2)cc1 (centres undefined)	u	u	0%	u	u
CC(C)C(=O)Nc1ccc(-c2ccc3nncn3n2)cc1	-12%	-1%	0%	-22%	u
CCN(C(=O)c1cn(C)c(=O)c2cc(OC)c(OC)cc12)c1ccccc1C	-27%	-2%[0.365 µM]	3%	8%	-11%
O=C(Nc1ccncc1)c1c(Cl)cccc1Cl	u	u	x	9.2µM*	u
Nc1ccccc1Nc1nc2ccccc2[nH]1	-9%	9%	x	u	26µM*
COc1ccc(Cl)cc1NC(=O)CN1CCC(NC(=O)C2CC2)CC1	38%	-17%	6%	23µM*	u
O=C1NN(c2ccccc2)C(=O)/C1=C/c1ccc(-c2ccc(Cl)c(C(=O)O)c2)o1	-1%	1%	16µM*	2%	-1%
Cc1cc(-n2c(C)nc3ccccc3c2=O)ccc1NC(=O)C(F)(F)F	x	x	5%	u	u
CN(C)C(=O)c1cccc(-c2cc(NC=O)c3ncc(-c4ccc(F)cc4)n3c2)c1	x	x	x	u	16µM*
c1ccc(CCc2nn3c(Cn4nnc5ccccc54)nnc3s2)cc1	u	16%	3%	u	u
CCC(=O)N1CCc2cc(S(=O)(=O)CCC(=O)NC(C)CC)ccc21 (centres undefined)	-3%	3%	2%	-6%	21%
Cc1onc(-c2ccccc2)c1C(=O)N1CCN(c2ccccn2)CC1	8%	-10%	3%	-20%	18%
Cc1cc(C)c2nc(NC(=O)[C@@H](NC(=O)c3cccc(S(=O)(=O)N4CCOCC4)c3)C(C)C)sc2c1	13%	-5%	0%	16µM*	u
CCOC(=O)c1c(NC(=O)CSc2nnc(CNc3ccc(Cl)cc3)o2)sc(C)c1C	-12%	5%	7%	u	13µM*
SMILES	RORgamma inh	Gal4-VP16 FLuc	TDP1 inh	DT40 TDP1 CPT	DT40 TDP1 no CPT
CC[C@@]12C(=O)N(c3cccc(C)c3)C(=O)N1[C@H](c1ccc(Br)cc1)[C@@H]1C(=O)N(C(C)(C)C)C(=O)[C@@H]12	32%	2%	x	u	u
COC(=O)c1ccc(C(=O)OC)c(NC(=O)C2CC2)c1	14%	-7%	8%	0%	12%
Cc1ccc2[nH]c3c(=O)n(CC(=O)NCCCN4CCN(c5ccc(F)cc5)CC4)ncc3c2c1	-4%	-13%	0%	u	16µM*!
CCCCCCCN(C(=O)CCl)c1cccc(C)c1	u	u	-1%	u	23µM*
Cc1ccc(S(=O)(=O)N(C)C)cc1NC(=O)c1cc(-c2ccncc2)nc2ccccc12	x	x	2%	u	4.1µM*
Cc1ccccc1Cn1c2ccccc2c2cnn(CC(=O)NCCc3ccccc3)c(=O)c21	x	x	-3%	16µM*	u
O=C(Cc1cccs1)N/N=C/C(Br)=C/c1ccccc1	u	u	6%	u	u
Cc1nn(-c2ccc(C(=O)OC(C)C)cc2)c(C)c1[N+](=O)[O-]	22%	10%	2%	-1%	26µM*
CSc1ncc2c(=O)[nH]c(-c3ccccc3)nc2n1	u	3%	x	2%	-10%
CCCCC(c1nc2ccccc2[nH]1)n1c(=O)c(-c2ccccc2)nc2cc(C)c(C)cc21 (centres undefined)	x	x	x	u	-12%
Cc1ccc(C(=O)N(Cc2nc3ccccc3c(=O)[nH]2)C2CCCC2)cc1	-25%	7.1µM*	-5%	13µM*	u
COc1ccc(NC(=O)c2cc(C3CCCCN3C(=O)Cc3ccc(N(C)C)cc3)on2)c(C)c1 (centres undefined)	x	x	x	21µM*	u
COc1ccc(C)cc1NC(=O)CCN1CCN(c2ccccc2F)CC1	-3%	-4%	x	u	u
COc1ccc(C(=O)Nn2c(SCC(=O)c3ccc(Cl)cc3)nc3ccccc3c2=O)cc1	11µM*	u	-1%	-24%	-22%
COCCNC(=O)c1ccc2c(=O)n(CCOC)c(SCC(=O)c3c[nH]c4ccccc34)nc2c1	x	x	-3%	23µM*	13µM*
COc1ccc(C(=O)NCCc2csc(-c3ccc(Cl)cc3)n2)cc1	x	x	4%	u	18µM*
Cc1ccc(S(=O)(=O)N(C)C)cc1-n1c(SCC(=O)Nc2ccc(F)c(F)c2F)nc2ccccc2c1=O	31%	-8%	5%	15µM*	21µM*
O=C(COC(=O)c1nn(CCO)c(=O)c2ccccc12)Nc1ccc(Cl)c(Cl)c1	x	x	1%	-19%	-30%
COc1ccc(NC(=O)c2c(C)noc2-c2snnc2C)cc1	-1%	8%	3%	u	21µM*
CCNc1nc(NCC)nc(N(CC)C(N)=S)n1	5µM*	u	8%	3%	3%
COc1cc(=O)n2c(c1C(=O)N(C)Cc1nonc1C)CCN(Cc1ccc(C)cc1C)CC2	x	x	x	-15%[9.04 µM]	u
Cc1ccc(CN2CCN(CC(=O)Nc3ccc(C)c(C)c3)S2(=O)=O)cc1	x	x	6%	u	u
CCc1cc(C(=O)NNC(=S)NC2CCCCC2)cs1	2.2µM*	10µM*	0%	u	-9%
Cc1nonc1NC(=O)CSc1nc2ccc(Cl)cc2[nH]1	-43%	-3%	13%	-79%	u
